Measurements reported in PubChem BioAssay (Tox21).
Records with an inconclusive call do not appear. Calls of active or inactive are those of the source. Unless noted, calls come from the whole dose curve; as a rule, active = well fitted curve in the direction sought with a large enough effect in the repeat runs; inconclusive = weak or mixed curves; inactive = no such curve, though single readings can be large; an effect the other way counts as inactive or inconclusive.

Experiments:
[1] = qHTS assay to identify aromatase inhibitors - cell viability counter screen (AID 743084); conditions: MCF-7 aro ERE viability, CellTiter-Fluor, 24 h; series mostly up to 70.3 µM;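 note: cells stimulated with testosterone during compound exposure; nearly all actives have a fitted effect of over 55% in size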
[2] = biological target: Aryl hydrocarbon receptor (Homo sapiens) (UniProt P35869); experiment: qHTS assay to identify small molecule that activate the aryl hydrocarbon receptor (AhR) signaling pathway (AID 743085); conditions: HepG2 AhR-luc (HG2L7.5c1), luciferase, 24 h; series mostly up to 70.3 µM;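 note: HG2L7.5c1 human HepG2 liver cells with stably integrated DRE-driven firefly reporter; nearly all actives have a fitted effect of over 15% in size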
Aryl hydrocarbon receptor (Homo sapiens), sequence (P35869 whole entry, looked up): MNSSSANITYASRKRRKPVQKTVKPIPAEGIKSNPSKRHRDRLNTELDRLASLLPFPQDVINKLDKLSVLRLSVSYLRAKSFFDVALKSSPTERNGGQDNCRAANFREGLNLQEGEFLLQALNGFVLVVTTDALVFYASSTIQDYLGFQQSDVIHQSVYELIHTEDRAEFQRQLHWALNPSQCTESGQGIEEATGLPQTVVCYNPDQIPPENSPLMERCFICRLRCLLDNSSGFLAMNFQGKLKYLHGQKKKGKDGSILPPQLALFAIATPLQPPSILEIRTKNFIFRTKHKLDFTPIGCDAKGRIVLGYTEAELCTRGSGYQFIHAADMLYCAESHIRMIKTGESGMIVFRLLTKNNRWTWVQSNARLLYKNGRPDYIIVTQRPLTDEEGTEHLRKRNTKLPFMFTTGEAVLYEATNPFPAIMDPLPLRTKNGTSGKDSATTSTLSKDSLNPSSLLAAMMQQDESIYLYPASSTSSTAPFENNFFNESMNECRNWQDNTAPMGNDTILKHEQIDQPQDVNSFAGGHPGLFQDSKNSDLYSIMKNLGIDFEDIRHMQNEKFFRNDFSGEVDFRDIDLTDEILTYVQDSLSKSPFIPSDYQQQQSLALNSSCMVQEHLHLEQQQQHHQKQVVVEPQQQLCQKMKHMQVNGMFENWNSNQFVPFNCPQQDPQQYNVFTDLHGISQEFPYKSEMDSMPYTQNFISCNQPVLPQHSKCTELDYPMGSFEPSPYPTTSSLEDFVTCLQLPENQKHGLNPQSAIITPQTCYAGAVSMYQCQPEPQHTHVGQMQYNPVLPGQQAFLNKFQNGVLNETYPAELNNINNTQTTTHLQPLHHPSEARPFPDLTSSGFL
Method in brief: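 A multiplexed format paired cell viability (CellTiter-Fluor fluorescence) with AhR-dependent luciferase output (ONE-Glo luminescence) in the same wells of HepG2 DRE-luc cells after 24 h compound exposure at 37C.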

[3] = qHTS assay to identify small molecule that activate the aryl hydrocarbon receptor (AhR) signaling pathway - cell viability counter screen (AID 743086); conditions: HepG2-AhR-luc viability, CellTiter-Fluor, 24 h; series mostly up to 70.3 µM;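 note: HepG2 liver cells carrying the AhR DRE luciferase reporter; nearly all actives have a fitted effect of over 45% in size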
Method in brief: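 HepG2-AhR-luc (HG2L7.5c1) cells, 4000/well, treated 24 h at 37 C with compound; viability measured as CellTiter-Fluor fluorescence after 30 min in the same wells as the luciferase read.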

[4] = biological target: Peroxisome proliferator-activated receptor gamma (Homo sapiens) (UniProt P37231); experiment: qHTS assay to identify small molecule agonists of the peroxisome proliferator-activated receptor gamma (PPARg) signaling pathway (AID 743094; active = well fitted activation curve with a large enough effect in the signal ratio in the repeat runs, not every such curve was filed as active; the % refers to the signal ratio); conditions: HEK293H PPARg-UAS-bla, beta-lactamase FRET ratio, 17 h; series mostly up to 57 µM
Peroxisome proliferator-activated receptor gamma (Homo sapiens), sequence (P37231 whole entry, looked up): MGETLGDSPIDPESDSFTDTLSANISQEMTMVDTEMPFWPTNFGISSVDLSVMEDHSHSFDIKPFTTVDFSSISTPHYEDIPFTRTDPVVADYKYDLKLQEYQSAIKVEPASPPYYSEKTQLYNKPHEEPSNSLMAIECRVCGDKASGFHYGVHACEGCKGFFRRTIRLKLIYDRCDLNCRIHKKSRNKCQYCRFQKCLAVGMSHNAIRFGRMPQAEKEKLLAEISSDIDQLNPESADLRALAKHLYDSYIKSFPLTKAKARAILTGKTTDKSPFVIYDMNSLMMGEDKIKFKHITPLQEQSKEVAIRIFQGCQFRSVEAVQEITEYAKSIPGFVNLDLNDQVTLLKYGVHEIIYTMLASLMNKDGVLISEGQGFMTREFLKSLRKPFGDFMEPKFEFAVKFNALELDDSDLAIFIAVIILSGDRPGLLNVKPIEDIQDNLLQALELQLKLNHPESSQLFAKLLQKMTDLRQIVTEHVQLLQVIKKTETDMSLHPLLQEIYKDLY
Method in brief: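 GeneBLAzer PPARg UAS-bla HEK293H cells carrying a stably integrated beta-lactamase reporter were pre-incubated 5 h at 37C, then exposed to compounds in DMSO for 17 h at 37C; LiveBLAzer B/G FRET substrate was added for 1 h at room temperature and fluorescence read.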

Measured: Potency

NC(=O)C1c2ccccc2CCc2ccccc21
inactive: [1] | [2] | [3] | [4]

C[S+](CC[C@H](N)C(=O)O)C[C@H]1O[C@@H](n2cnc3c(N)ncnc32)[C@H](O)[C@@H]1O (stereo partly specified)
inactive: [1] | [2] | [3] | [4]

CCN(CC)CCNC(=O)c1ccc(NS(C)(=O)=O)cc1
inactive: [1] | [2] | [3] | [4]

Cc1c(O)c(=O)ccn1C
inactive: [1] | [2] | [3] | [4]

CCN(CC)CCn1c(=O)c(Cc2ccc(OC)cc2)nc2ccccc21
inactive: [1] | [2] | [3] | [4]

CC1CCCC(C)N1NC(=O)c1ccc(Cl)c(S(N)(=O)=O)c1 (stereo unspecified)
inactive: [1] | [2] | [3] | [4]

CC(C)C[C@H](NC(=O)[C@@H](COC(C)(C)C)NC(=O)[C@H](Cc1ccc(O)cc1)NC(=O)[C@H](CO)NC(=O)[C@H](Cc1c[nH]c2ccccc12)NC(=O)[C@H](Cc1cnc[nH]1)NC(=O)[C@@H]1CCC(=O)N1)C(=O)N[C@@H](CCCN=C(N)N)C(=O)N1CCC[C@H]1C(=O)NNC(N)=O
inactive: [1] | [2] | [3] | [4]

C=CC[N@@+]12CC[C@@]34c5ccccc5N5/C=C6/[C@H]7C[C@H]8[C@@]9(CC[N@@+]8(CC=C)C/C7=C/CO)c7ccccc7N(/C=C(/[C@@H](C[C@@H]31)/C(=C\CO)C2)[C@H]54)[C@@H]69
inactive: [1] | [2] | [3] | [4]

O=C[C@H](O)[C@@H](O)[C@@H](O)[C@H](O)CO
inactive: [1] | [2] | [3] | [4]
